The values below come from PubChem BioAssay (EPA / NIEHS).

Several values for one entry are separate records, joined by “and”; a condition that tells them apart may be missing. Equal values may be shown once. Records with an inconclusive call do not appear. The source holds several records for some structures; these can differ, active in one and inactive in another. Activity calls are given as the source filed them. The calls were made as follows, unless noted: active = hit-call score of the fitted dose curve at least 0.9, where 1 is the maximum; inactive = score below 0.9.

Experiment [1] in a line: ATG_PBREM_CIS: Attagene CIS-FACTORIAL HepG2 Assay for human Phenobarbital-responsive Enhancer Module (PBREM) (AID 2282955). Conditions: HepG2 PBREM cis-reporter, Attagene multiplexed transcription; actives raise or lower the signal. The procedure, abridged:
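Endogenous transcription factors in human liver HepG2 cells drive a PBREM cis-element reporter, whose transcript level after 24 h treatment is quantified by RT-PCR with capillary electrophoresis; activity fitted in both directions against DMSO.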

The target in experiment [2] is Paired box protein Pax-6 (Homo sapiens) (UniProt P26367). In words: ATG_Pax6_CIS: Attagene CIS-FACTORIAL HepG2 Assay for human Paired Box 6 (PAX6) (AID 2282956). Conditions: HepG2 CIS-FACTORIAL PAX6 reporter transcription, RNA readout; actives raise or lower the signal. The procedure, abridged: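 Transient MRTU transfection of HepG2 → compound exposure 24 h → TriZol RNA, oligo(dT) RT → PCR, 6-FAM primer extension, HpaI cut → capillary electrophoresis; activity fitted both directions against DMSO.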
Sequence of Paired box protein Pax-6 (Homo sapiens) (P26367 whole entry, looked up): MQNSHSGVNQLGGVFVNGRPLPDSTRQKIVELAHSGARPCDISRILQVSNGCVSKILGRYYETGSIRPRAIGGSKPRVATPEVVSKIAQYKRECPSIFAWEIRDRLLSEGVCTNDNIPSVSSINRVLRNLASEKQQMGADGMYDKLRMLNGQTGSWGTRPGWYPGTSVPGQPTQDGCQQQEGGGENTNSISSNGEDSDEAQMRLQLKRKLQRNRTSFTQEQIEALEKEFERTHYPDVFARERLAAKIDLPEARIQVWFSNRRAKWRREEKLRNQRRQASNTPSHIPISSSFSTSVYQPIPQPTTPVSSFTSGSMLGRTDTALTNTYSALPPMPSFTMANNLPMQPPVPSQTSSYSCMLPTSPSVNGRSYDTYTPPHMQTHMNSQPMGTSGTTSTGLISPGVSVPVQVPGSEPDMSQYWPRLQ

The nature of experiment [3]: ATG_PXRE_CIS: Attagene CIS-FACTORIAL HepG2 Assay for human Pregnane X Receptor Element (PXRE) (AID 2282957). The note with it: HepG2 Attagene CIS-FACTORIAL PXRE reporter, mRNA; actives raise or lower the signal. The method, boiled down: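 Cells: HepG2, transiently transfected reporter units under cis promoter control. Exposure: 24 h. Detection: reporter mRNA via RT-PCR/CE fluorescence; bidirectional fitting, DMSO-referenced.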

Experiment [4] in a line: ATG_PPRE_CIS: Attagene CIS-FACTORIAL HepG2 Assay for human Peroxisome Proliferator-activated Response Element (PPRE) (AID 2282958). Conditions: HepG2 PPRE cis-element reporter, Attagene transcription factor profiling; actives raise or lower the signal. The method, boiled down: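 HepG2, transient MRTU transfection (cis promoter elements, endogenous TFs). 24 h dosing. RNA → oligo(dT) RT → PCR → 6-FAM primer extension → HpaI digest → CE. Bidirectional fit vs DMSO.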

Experiment [5] is described as follows: ATG_RORE_CIS: Attagene CIS-FACTORIAL HepG2 Assay for human RAR-related Orphan Receptor Element (RORE) (AID 2282959). Conditions: HepG2 Attagene cis-factorial RORE reporter, mRNA; actives raise or lower the signal. The procedure, abridged:
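Transient MRTU transfection of human HepG2 liver cells (FuGene 6); 24 h compound exposure; TriZol RNA, oligo(dT) RT, PCR, FAM labeling, HpaI cut, CE fragment analysis. DMSO = negative control/baseline.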

The nature of experiment [6]: ATG_Sox_CIS: Attagene CIS-FACTORIAL HepG2 Assay for human SRY-box transcription factor (SOX) (AID 2282960). The note with it: HepG2 Attagene cis-factorial SOX reporter, mRNA; actives raise or lower the signal. The procedure, abridged: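 Endogenous factor activity in human liver HepG2 cells carrying transfected cis-regulated reporter units. RNA taken 24 h post-dose, reverse-transcribed, PCR-amplified and sized by capillary electrophoresis. Gain or loss of signal fitted relative to DMSO.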

The target of experiment [7] is Transcription factor Sp1 (Homo sapiens) (UniProt P08047). In words: ATG_Sp1_CIS: Attagene CIS-FACTORIAL HepG2 Assay for human Specificity Protein 1 (Sp1) (AID 2282961). The note with it: HepG2 Sp1 cis-reporter transcription, actives raise or lower the signal. The procedure, abridged:
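Transient MRTU-transfected HepG2, 24 h compound exposure. Total RNA → oligo(dT) RT → PCR of reporter → 6-FAM primer extension → HpaI digest → CE. Endpoint fitted both directions vs DMSO.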

Experiment [8] concerns the target Signal transducer and activator of transcription 3 (Homo sapiens) (UniProt P40763). In words: ATG_STAT3_CIS: Attagene CIS-FACTORIAL HepG2 Assay for human Signal Transducer and Activator of Transcription 3 (STAT3) (AID 2282963). Conditions: HepG2, Attagene cis-factorial STAT3 reporter transcription; actives raise or lower the signal. The procedure, abridged:
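Transcript-level reporter assay. HepG2 transient MRTU transfection, 24 h exposure, fluorescence detection after RT-PCR and CE; DMSO baseline.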

Experiment [9] is described as follows: ATG_TA_CIS: Attagene CIS-FACTORIAL HepG2 Assay for human TA Basal Promoter (AID 2282964). The note with it: HepG2 Attagene CIS-factorial TA basal promoter reporter; actives raise or lower the signal. The procedure, abridged:
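Background internal-marker endpoint from a 52-component HepG2 cis-reporter panel. Cells treated 24 h; reporter transcripts quantified via RT-PCR and CE fluorescence against DMSO baseline.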

Experiment [10] can be described thus: ATG_TCF_b_cat_CIS: Attagene CIS-FACTORIAL HepG2 Assay for human T-Cell-Factor with beta-catenin (TCF/b-cat) (AID 2282965). The note with it: HepG2 TCF/beta-catenin cis-reporter transcription, actives raise or lower the signal. The procedure, abridged:
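HepG2 cells transiently transfected with multiple cis-promoter-regulated reporter transcription units, so endogenous transcription factor activity is measured. Reporter mRNA read 24 hours after dosing by RT-PCR, fluorescent labelling and capillary electrophoresis; bidirectional fitting against DMSO.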

Experiment [11] is described as follows: ATG_TAL_CIS: Attagene CIS-FACTORIAL HepG2 Assay for human TAL Basal Promoter (AID 2282966).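 Also: background control endpoint measuring basal TAL promoter reporter mRNA not a specific factor.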 The note with it: HepG2 Attagene cis-factorial TAL promoter reporter; actives raise or lower the signal. The procedure, abridged:
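RT-PCR plus capillary electrophoresis quantifies reporter mRNA induction in transiently transfected HepG2 cells after 24 h chemical treatment. DMSO serves as negative control and baseline for bidirectional fitting.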

Experiment [12] is described as follows: ATG_TGFb_CIS: Attagene CIS-FACTORIAL HepG2 Assay for human Transforming Growth Factor (TGF) (AID 2282967). The note with it: HepG2 Attagene CIS TGFb reporter, mRNA transcription; actives raise or lower the signal. The method, boiled down: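 Liver HepG2 line, cis-factorial reporter panel, 24 h dosing. Quantitation: RT-PCR products labeled with 6-FAM, cut with HpaI, resolved by capillary electrophoresis; DMSO-referenced bidirectional analysis.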

Experiment [13] is described as follows: ATG_VDRE_CIS: Attagene CIS-FACTORIAL HepG2 Assay for human Vitamin D Receptor Element (VDRE) (AID 2282968). The note with it: HepG2 VDRE cis-reporter transcription, actives raise or lower the signal. The procedure, abridged:
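RT-PCR/CE readout of reporter mRNA; HepG2, transient transfection, 24 h dosing; DMSO baseline; bidirectional analysis.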

Experiment [14] has as its target Nuclear receptor subfamily 1 group I member 3 (Homo sapiens) (UniProt Q14994). In words: ATG_CAR_TRANS: Attagene TRANS-FACTORIAL HepG2 Assay for human Constitutive Androstane Receptor (CAR) (AID 2282969; active = hit-call score of the fitted dose curve at least 0.9, where 1 is the maximum;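 also: activators raise reporter mRNA above DMSO so AC50 marks induction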). The note with it: HepG2 Attagene TRANS-FACTORIAL CAR reporter. The method, boiled down:
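HepG2 cells transiently transfected with multiplexed GAL4-UAS reporter units expressing chimeric NR-Gal4 proteins; compound exposure 24 h. Reporter mRNA measured by RT-PCR, 6-FAM labelling, HpaI digestion and capillary electrophoresis; gain-of-signal fitted against DMSO baseline.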

The target of experiment [15] is X-box-binding protein 1 (Homo sapiens) (UniProt P17861). In words: ATG_Xbp1_CIS: Attagene CIS-FACTORIAL HepG2 Assay for human X-box Binding Protein 1 (XBP1) (AID 2282972). The note with it: HepG2 XBP1 cis-element reporter, Attagene multiplex; actives raise or lower the signal. The method, boiled down:
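HepG2, transient MRTU transfection (cis-promoter driven), 24 h compound exposure. Total RNA → oligo(dT) RT → PCR → 6-FAM labeling → HpaI cut → CE. Bidirectional fit vs DMSO.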

The target in experiment [16] is Androgen receptor (Homo sapiens) (UniProt P10275). In words: ATG_AR_TRANS: Attagene TRANS-FACTORIAL HepG2 Assay for human Androgen Receptor (AR) (AID 2282973; active = hit-call score of the fitted dose curve at least 0.9, where 1 is the maximum). Conditions: HepG2 Attagene TRANS-FACTORIAL AR reporter transcription. The method, boiled down:
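Transcriptional activity of an exogenous AR–Gal4 fusion read as GAL4-UAS reporter transcript levels in transfected human HepG2 cells after 24 h dosing. Detection via RT-PCR, 6-FAM labelling, HpaI digest and capillary electrophoresis; increase over DMSO baseline.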

Experiment [17] can be described thus: ATG_M_19_TRANS: Attagene TRANS-FACTORIAL HepG2 Assay for M19 Transcription Factor (Internal Marker) (AID 2282974; active = hit-call score of the fitted dose curve at least 0.9, where 1 is the maximum). Conditions: HepG2 Attagene TRANS-FACTORIAL M19 internal marker reporter. The procedure, abridged:
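Fluorescence of 6-FAM-labelled reporter cDNA fragments, separated by capillary electrophoresis, served as the readout. These derived from HepG2 cells carrying transfected GAL4-UAS reporter units after 24 h dosing, with DMSO as negative control.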

Experiment [18] concerns the target Estrogen receptor (Homo sapiens) (UniProt P03372). In words: ATG_ERa_TRANS: Attagene TRANS-FACTORIAL HepG2 Assay for human Estrogen Receptor alpha (ERa) (AID 2282970; active = hit-call score of the fitted dose curve at least 0.9, where 1 is the maximum). The note with it: HepG2 Attagene TRANS ERa GAL4 reporter, mRNA. The method, boiled down:
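Cells: HepG2, transiently transfected. Construct: GAL4-UAS reporter units regulated by exogenous NR-Gal4 chimeras. Time: 24 h. Detection: reporter mRNA by RT-PCR, capillary electrophoresis, fluorescence. Baseline: DMSO, upward fitting.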

Experiment [19] concerns the target Steroid hormone receptor ERR1 (Homo sapiens) (UniProt P11474). In words: ATG_ERRa_TRANS: Attagene TRANS-FACTORIAL HepG2 Assay for human Estrogen-Related Receptor alpha (ERRa) (AID 2282971; active = hit-call score of the fitted dose curve at least 0.9, where 1 is the maximum). The note with it: HepG2 Attagene TRANS reporter, ERRa transactivation. The method, boiled down: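 Reporter transcripts from ERRa-Gal4 chimera activity measured in transiently transfected human HepG2 cells 24 hours after dosing, using RT-PCR with 6-FAM primer extension, HpaI digestion and capillary electrophoresis; DMSO is baseline.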

The nature of experiment [20]: ATG_SREBP_CIS: Attagene CIS-FACTORIAL HepG2 Assay for human Sterol Regulatory Element Binding (SREBP) (AID 2282962). The note with it: HepG2 Attagene cis-factorial SREBP reporter, mRNA; actives raise or lower the signal. The procedure, abridged:
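Transfected HepG2 (cis-regulated reporter library, endogenous TFs) → compound 24 h → total RNA → oligo(dT) RT → reporter-specific PCR → FAM primer extension, HpaI cut → CE fluorescence. Fit bidirectional vs DMSO.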

Sequence of Androgen receptor (Homo sapiens) (P10275 whole entry, looked up, the tested form may be a part): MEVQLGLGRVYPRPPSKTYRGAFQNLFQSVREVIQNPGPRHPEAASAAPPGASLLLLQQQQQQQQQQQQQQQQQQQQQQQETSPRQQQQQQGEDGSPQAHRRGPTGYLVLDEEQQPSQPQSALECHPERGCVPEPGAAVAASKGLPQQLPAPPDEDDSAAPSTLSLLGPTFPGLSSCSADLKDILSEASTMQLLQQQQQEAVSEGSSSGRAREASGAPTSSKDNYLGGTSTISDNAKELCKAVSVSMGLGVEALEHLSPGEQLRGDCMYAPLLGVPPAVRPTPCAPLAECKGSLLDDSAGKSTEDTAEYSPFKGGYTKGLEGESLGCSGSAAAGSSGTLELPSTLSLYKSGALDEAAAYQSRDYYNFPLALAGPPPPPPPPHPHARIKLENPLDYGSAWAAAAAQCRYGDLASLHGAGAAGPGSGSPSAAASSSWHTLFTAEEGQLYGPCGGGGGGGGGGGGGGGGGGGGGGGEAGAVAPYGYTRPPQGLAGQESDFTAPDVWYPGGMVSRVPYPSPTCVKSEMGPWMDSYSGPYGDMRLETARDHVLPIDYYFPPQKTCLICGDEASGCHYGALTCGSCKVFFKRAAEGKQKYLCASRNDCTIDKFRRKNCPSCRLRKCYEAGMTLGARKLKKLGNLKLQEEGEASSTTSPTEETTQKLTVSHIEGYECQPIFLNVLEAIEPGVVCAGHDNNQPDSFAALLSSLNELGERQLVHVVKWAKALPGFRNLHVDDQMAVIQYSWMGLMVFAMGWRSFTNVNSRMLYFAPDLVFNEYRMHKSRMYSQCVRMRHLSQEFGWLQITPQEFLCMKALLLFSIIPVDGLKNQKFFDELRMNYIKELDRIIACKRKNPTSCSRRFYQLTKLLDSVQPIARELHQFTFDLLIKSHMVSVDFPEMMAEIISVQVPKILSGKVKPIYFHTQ
Sequence of Signal transducer and activator of transcription 3 (Homo sapiens) (P40763 whole entry, looked up): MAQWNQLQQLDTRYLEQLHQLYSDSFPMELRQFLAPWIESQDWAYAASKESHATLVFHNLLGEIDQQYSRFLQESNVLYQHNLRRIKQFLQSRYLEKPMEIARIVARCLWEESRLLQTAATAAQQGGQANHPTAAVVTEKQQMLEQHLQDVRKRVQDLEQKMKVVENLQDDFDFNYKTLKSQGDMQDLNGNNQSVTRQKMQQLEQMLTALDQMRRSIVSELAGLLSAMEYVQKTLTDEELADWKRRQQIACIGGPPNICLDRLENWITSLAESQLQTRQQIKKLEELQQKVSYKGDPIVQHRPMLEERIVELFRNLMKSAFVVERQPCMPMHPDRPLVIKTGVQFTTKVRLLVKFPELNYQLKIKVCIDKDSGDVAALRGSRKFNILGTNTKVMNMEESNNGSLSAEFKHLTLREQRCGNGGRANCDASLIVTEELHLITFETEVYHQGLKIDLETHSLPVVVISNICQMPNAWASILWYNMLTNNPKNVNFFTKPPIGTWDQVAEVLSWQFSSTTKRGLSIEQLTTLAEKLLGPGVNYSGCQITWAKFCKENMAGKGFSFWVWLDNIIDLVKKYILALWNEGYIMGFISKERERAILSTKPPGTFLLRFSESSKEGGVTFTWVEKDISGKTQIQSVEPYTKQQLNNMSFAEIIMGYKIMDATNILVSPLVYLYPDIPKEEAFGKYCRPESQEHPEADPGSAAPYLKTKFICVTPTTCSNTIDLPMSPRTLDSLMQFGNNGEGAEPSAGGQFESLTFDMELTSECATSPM
Sequence of Transcription factor Sp1 (Homo sapiens) (P08047 whole entry, looked up): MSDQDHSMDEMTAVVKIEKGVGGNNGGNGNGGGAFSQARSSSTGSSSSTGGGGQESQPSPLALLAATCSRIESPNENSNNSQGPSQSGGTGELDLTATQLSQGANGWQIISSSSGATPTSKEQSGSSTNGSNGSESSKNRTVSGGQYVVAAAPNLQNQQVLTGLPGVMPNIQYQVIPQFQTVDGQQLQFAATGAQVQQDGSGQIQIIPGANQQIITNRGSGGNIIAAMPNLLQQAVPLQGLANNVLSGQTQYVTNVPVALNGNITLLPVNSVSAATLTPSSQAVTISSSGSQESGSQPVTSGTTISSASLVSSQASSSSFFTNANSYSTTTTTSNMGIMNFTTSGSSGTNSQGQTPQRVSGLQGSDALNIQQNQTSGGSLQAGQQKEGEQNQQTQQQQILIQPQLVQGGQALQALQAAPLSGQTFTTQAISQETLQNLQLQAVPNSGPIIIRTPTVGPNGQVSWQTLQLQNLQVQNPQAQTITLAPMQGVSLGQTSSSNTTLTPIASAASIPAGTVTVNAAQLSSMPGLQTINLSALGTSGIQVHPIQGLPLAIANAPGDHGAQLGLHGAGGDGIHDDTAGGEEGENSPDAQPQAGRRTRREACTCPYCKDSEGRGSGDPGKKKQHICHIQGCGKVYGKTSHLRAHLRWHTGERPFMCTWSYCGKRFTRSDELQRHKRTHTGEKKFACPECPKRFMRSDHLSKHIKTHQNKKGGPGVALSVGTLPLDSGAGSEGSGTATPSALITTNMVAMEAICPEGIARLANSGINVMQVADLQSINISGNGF
Sequence of Nuclear receptor subfamily 1 group I member 3 (Homo sapiens) (Q14994 whole entry, looked up, the tested form may be a part): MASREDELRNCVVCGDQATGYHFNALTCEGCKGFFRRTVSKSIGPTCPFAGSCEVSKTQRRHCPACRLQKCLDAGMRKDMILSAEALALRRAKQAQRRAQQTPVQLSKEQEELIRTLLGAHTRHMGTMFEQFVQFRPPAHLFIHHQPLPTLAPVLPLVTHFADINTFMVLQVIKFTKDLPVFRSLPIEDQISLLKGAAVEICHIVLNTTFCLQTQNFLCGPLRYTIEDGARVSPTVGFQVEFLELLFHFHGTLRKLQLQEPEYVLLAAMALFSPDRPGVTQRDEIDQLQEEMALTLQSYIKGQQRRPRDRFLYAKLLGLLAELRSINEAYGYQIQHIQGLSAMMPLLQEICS
Sequence of X-box-binding protein 1 (Homo sapiens) (P17861 whole entry, looked up): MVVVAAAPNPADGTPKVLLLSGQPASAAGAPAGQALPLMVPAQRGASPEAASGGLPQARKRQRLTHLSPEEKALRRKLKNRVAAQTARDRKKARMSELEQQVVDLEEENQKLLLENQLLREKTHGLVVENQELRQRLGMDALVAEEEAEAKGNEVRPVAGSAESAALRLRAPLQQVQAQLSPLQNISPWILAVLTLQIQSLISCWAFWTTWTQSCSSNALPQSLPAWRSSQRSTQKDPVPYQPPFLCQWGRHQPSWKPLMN
Sequence of Steroid hormone receptor ERR1 (Homo sapiens) (P11474 whole entry, looked up, the tested form may be a part): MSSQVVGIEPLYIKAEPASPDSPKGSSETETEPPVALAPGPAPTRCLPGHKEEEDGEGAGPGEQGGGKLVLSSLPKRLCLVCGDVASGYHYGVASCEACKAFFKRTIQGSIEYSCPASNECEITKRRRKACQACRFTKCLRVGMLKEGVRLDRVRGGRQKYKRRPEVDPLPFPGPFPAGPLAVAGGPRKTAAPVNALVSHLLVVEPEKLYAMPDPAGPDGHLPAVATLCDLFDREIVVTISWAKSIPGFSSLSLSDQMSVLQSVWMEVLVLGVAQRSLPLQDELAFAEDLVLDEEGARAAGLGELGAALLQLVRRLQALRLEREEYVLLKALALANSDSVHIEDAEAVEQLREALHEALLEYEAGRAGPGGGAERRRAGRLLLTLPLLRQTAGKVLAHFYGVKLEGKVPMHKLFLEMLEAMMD
Sequence of Estrogen receptor (Homo sapiens) (P03372 whole entry, looked up, the tested form may be a part): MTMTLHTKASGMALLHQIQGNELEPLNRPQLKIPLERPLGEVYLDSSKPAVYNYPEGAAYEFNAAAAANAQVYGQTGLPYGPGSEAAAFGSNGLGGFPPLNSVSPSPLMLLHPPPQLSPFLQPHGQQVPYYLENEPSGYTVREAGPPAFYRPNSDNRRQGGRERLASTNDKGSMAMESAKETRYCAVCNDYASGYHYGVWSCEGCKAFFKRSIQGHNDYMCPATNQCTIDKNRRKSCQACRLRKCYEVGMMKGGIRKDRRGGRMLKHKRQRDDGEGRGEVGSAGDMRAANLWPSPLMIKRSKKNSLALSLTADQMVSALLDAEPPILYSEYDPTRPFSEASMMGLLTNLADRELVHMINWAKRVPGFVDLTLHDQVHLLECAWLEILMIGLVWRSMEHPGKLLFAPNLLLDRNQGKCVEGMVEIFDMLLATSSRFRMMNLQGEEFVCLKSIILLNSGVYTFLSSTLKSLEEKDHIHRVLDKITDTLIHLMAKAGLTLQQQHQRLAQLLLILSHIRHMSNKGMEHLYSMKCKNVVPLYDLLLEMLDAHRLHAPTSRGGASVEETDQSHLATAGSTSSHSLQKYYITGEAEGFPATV

The AC50 is the concentration giving half of the maximal activity seen. For the molecule `CCCC1COC(Cn2cncn2)(c2ccc(Cl)cc2Cl)O1` (stereo not given), the AC50 is 50 µM (active) in experiment [1]; 4.09 µM (active) and 85 µM (active) in experiment [3]; 50 µM (active) in experiment [9]; 7.99 µM (active) in [13]. Further, the outcome in experiment [1], in [2], in [4], in experiment [5], in [6] and in [7] was inactive. In addition, the molecule was called inactive in experiment [8], in experiment [9], in experiment [10], in [11], in experiment [12] and in [13]. Moreover, the molecule was classed as inactive in experiment [14], in experiment [15], in [16] and in experiment [17].

In the case of `COc1nc(C)nc(NC(=O)NS(=O)(=O)c2ccccc2CCC(F)(F)F)n1`, the result in experiment [1], in [2], in experiment [4], in [5], in [6] and in experiment [7] was inactive. Also, the call in [8], in [9], in experiment [10], in experiment [11], in [12] and in experiment [13] was inactive. The call in experiment [14], in [18], in experiment [19], in experiment [15], in experiment [16] and in experiment [17] was inactive. Also, the AC50 in experiment [3] was 18.9 µM (active) and 50 µM (active) and 33.4 µM (active).

As for `C#CCOS(=O)OC1CCCCC1Oc1ccc(C(C)(C)C)cc1` (stereo not given), the AC50 in [1] was 1.39 µM (active); in [3], 661 nM (active); in experiment [5], 2.4 µM (active); in [6], 4.22 µM (active). Also, the molecule was classed as inactive in experiment [2], in experiment [4], in experiment [7], in [20], in experiment [8] and in [9]. In addition, the molecule was classed as inactive in experiment [10], in experiment [11], in experiment [12], in experiment [14], in experiment [18] and in experiment [15].
